Data published in PubChem BioAssay (NCI).
About 83,000 compounds went through this panel and 20% of them were active in at least one assay; those are over-represented in the sample as a whole.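 For each line, cells grew in 96-well plates with the test compound present at a single concentration for 48 hours.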 The source made the active and inactive calls.

System: NCI-H23 lung
Assay: NCI-60 one-dose screen, 48 h (100 = growth as untreated, 0 = no growth, -100 = all killed)
Conditions: 10 µM unless noted
Experimental: Growth inhibition of the NCI-H23 human Non-Small Cell Lung tumor cell line is measured as a screen for anti-cancer activity. Cells are grown in 96 well plates and exposed to the test compound for 48 hours. Compounds are tested at a single concentration, which is 10^-5 M for most compounds. The reported endpoint is percent growth (GI% or GIPRCNT), where numbers from 0 - 100% represent growth inhibition, and numbers from -100% - 0 represent cell death. For example, a value of 40 represents 60% growth inhibition. A value of 0 means no net growth occurred over the course of the experiment. A value of -40 indicates 40% of cells at the beginning of the experiment died by the end of the experiment. A value of -100 means all cells are dead at the end of the experiment.
NCI-60 Human Tumor Cell Lines Screen was performed using the standard one-dose NCI protocol, which is described in more detail at https://dtp.cancer.gov/discovery_development/nci-60/default.htm.
Compounds with GIPRCNT values below 10 were considered active. Activity score was based on GIPRCNT using the following formula: […]
Score is 0 for GIPRCNT values of 100 or above, 50 for GIPRCNT values of 0, and 100 for GIPRCNT values of -100.

| Compound | growth |
| --- | --- |
| CCn1cc(C(=O)N/N=C/c2cccs2)c(=O)c2cc(F)c(N3CCNC(C)C3)c(F)c21 (stereo not given) | 89.8% (inactive) |
| O=[N+]([O-])c1ccc(-c2nc(N3CCOCC3)c3c4c(sc3n2)CCCC4)cc1 | 88.8% (inactive) |
| Cn1cc(-c2nc(-c3c[nH]c4ccncc34)cs2)c2ccccc21 | 86% (inactive) |
| CCN(CC)c1ccc(/C=C/C(=O)c2ccc(Nc3nc(Nc4ccccc4)nc(Nc4ccccc4)n3)cc2)cc1 | 62.5% (inactive) |
| CN(C)CCCC1(c2ccc(F)cc2)OCc2cc(-c3cccc4[nH]ccc34)ccc21 (stereo not given) | 75.2% (inactive) |
| O=C1/C(=C/c2ccc(Cl)c(Cl)c2)CN(C(=O)C(Cl)Cl)C/C1=C\c1ccc(Cl)c(Cl)c1 | -66.3% (active) |
| O=C1N[C@@H]2NC(=[N+]3CCOCC3)N[C@@H]2N1 | 103% (inactive) |
| O=C1NCCC12CCN(c1c(Cl)cncc1-c1ccc(O)cc1)CC2 | 100% (inactive) |
| COc1ccc(-c2nn(-c3ccccc3)cc2/C=C2/SC(=S)N(C)C2=O)cc1 | 94.5% (inactive) |
| NC(=O)c1c(NC(=O)c2ccccc2)sc2c1CCC(=O)C2 | 5.93% (active) |
| CC(C)CCC[C@@H](C)[C@H]1CC[C@H]2[C@@H]3CC=C4C[C@@H](C(C(=O)O)C(=O)O)CC[C@]4(C)[C@H]3CC[C@]12C | -48% (active) |
| O=C(O)c1ccc(-n2cc(/C=N/Nc3ccc(F)cc3)c(-c3cc4ccccc4oc3=O)n2)cc1 | 90.8% (inactive) |
| O=C(NCCCCNC(=O)OCc1ccc2c(Cl)cc(Cl)c(O)c2n1)OCc1ccc2c(Cl)cc(Cl)c(O)c2n1 | 24.6% (inactive) |
| CCOC(=O)Cn1c(O)c(N=Nc2ccc(S(N)(=O)=O)cc2)c2cc(Br)ccc21 | 77.1% (inactive) |
| CN(C)CCCC1(c2ccc(F)cc2)OCc2cc(-c3cncc4ccccc34)ccc21 (stereo not given) | 77.6% (inactive) |
| O=S(=O)(NCCNc1nccc(-c2c(-c3cccc(F)c3)nc3occn23)n1)c1ccc(Br)cc1 | 87.9% (inactive) |
| COc1ccc(OC)c(C(=O)/C=C/c2cc3c(c(OC)c2OC)OCO3)c1 | 57.8% (inactive) |
| O=C(CCc1nnc(Cn2cnc3nc[nH]c3c2=O)o1)c1nc2ncccc2[nH]1 | 97.4% (inactive) |
| Cc1cc(=O)[nH]c2c(C#N)cnn12 | 102% (inactive) |
| O=[N+]([O-])C1C(c2ccccc2)C12c1ccccc1-c1ccccc12 (stereo not given) | 7.97% (active) |

| Compound | growth |
| --- | --- |
| COc1ccc(-c2nnc3n(C)c(=O)c4ccccc4n23)cc1N | 46.6% (inactive) |
| Cc1nc2c(=O)[nH]c(SCC(=O)Nc3cccc(F)c3)nc2[nH]c1=O | 100% (inactive) |
| O=C(c1ccc(Cl)cc1)N1CCN(c2ccnc3cc(Cl)ccc23)CC1 | 98.4% (inactive) |
| O=C1c2c(c3c4ccc(Br)cc4oc3c3[nH]c4ccccc4c23)C(=O)N1O | 22.7% (inactive) |
| O=C1Nc2ccccc2/C1=C\c1nc(-c2ccccc2)n2ccccc12 | 85% (inactive) |
| Cc1ccc(Sc2oc(-c3ccc(C)cc3)nc2[P+](c2ccccc2)(c2ccccc2)c2ccccc2)cc1 | -17.2% (active) |
| CCN(CC)CCOc1ccc(C(=C(C)c2ccc(Cl)cc2)c2ccc(OCCN(CC)CC)cc2)cc1 | 3.75% (active) |
| O=C(CCC(=O)N/N=C/c1ccccc1O)N/N=C/c1ccccc1O | 61.2% (inactive) |
| CCc1ccc(C(=O)/C=C/C23c4ccccc4C(c4ccccc42)C2C(=O)NC(=O)C23)cc1 (stereo not given) | 15.9% (inactive) |
| C=C(C)[C@@H]1CC[C@]2(C(=O)OC)CC[C@]3(C)[C@H](CC[C@@H]4[C@@]5(C)C/C(=C/NC(N)=S)C(=O)C(C)(C)[C@@H]5CC[C@]43C)[C@@H]12 | 80.4% (inactive) |
| Fc1ccc(Nc2nc3nonc3nc2Nc2ccc(I)cc2)cc1 | -19.5% (active) |
| O=[N+]([O-])c1ccc(S(=O)(=O)N2CCN(C3=NS(=O)(=O)c4ccccc4N3c3ccccc3)CC2)cc1 | 87.2% (inactive) |
| O=C(Nc1ncc(Cc2ccc(Cl)c(C(F)(F)F)c2)s1)c1ccc2nnsc2c1 | 37.4% (inactive) |
| CCCC(=O)NC(c1ccc2c(c1)OCO2)c1ccc2cccnc2c1O (stereo not given) | 24.1% (inactive) |
| O=C1c2cc(Cl)ccc2S(=O)(=O)c2c(NCCCNCCO)nc3ccccc3c21 | 25.7% (inactive) |
| C=C1C(=O)O[C@H]2[C@H]1CC/C(COC(=O)CCSCCC(=O)OC/C1=C/CC[C@@]3(C)O[C@H]3[C@H]3OC(=O)C(=C)[C@@H]3CC1)=C\CC[C@@]1(C)O[C@@H]21 | 9.21% (active) |
| O=C(CCCCCCN1CC(=O)N2[C@H](c3cc(Br)cs3)c3[nH]c4ccccc4c3C[C@H]2C1=O)NO | 50.4% (inactive) |
| CCN1C(=O)N(CC)C2C1NN=c1s/c(=C\c3cccc([N+](=O)[O-])c3)c(=O)n12 (stereo not given) | 36.4% (inactive) |
| O=C(Nn1c2c(sc1=NCc1ccccc1)C(=O)c1ccccc1C2=O)c1cc2ccc1CCc1ccc(cc1)CC2 | 32% (inactive) |
| C=CC(=O)NCc1ccc(Nc2nccc(-c3ccc(N4CCCC4)c(C#N)c3)n2)cc1 | 49.7% (inactive) |
